Results published in PubChem BioAssay AID2284201 (EPA ToxCast).
The source made the active and inactive calls. Rule for the calls: active = hit-call score of the fitted dose curve at least 0.9, where 1 is the maximum; inactive = score below 0.9.

Each compound was assayed against SLC6A2 (gene 6530) (UniProt P23975) (assay: ERF_FR_TR_hSLC6A2: Eurofins (ERF) Radioligand Transport Binding LeadHunter Assay for human Norepinephrine NET Antagonism, conducted at France lab site).
Procedure: ERF_FR_TR_hSLC6A2 is a biochemical, single-readout assay that uses extracted gene-proteins in a cell-free assay. Measurements were taken 2 hour after chemical dosing in a 96-well plate. See NET Human Norepinephrine Transporter Binding (Antagonist Radioligand) Assay, Cerep.ERF_FR_TR_hSLC6A2 is an assay component calculated from the ERF_FR_TR_hSLC6A2 assay. It is designed to measure radioligand binding using a type of binding reporter as detected by scintillation counting with radiometry technology.Data from the assay component ERF_FR_TR_hSLC6A2 was analyzed at the assay endpoint, ERF_FR_TR_hSLC6A2, in the positive analysis fitting direction relative to DMSO as the negative control and baseline of activity. Using a type of binding reporter, loss-of-signal activity can be used to understand changes in enzymatic activity as they relate to gene SLC6A2. To generalize the intended target to other relatable targets, this assay endpoint is annotated to the transporter intended target family, where the subfamily is SLC6 / Monoamine.
Human cells are incubated for 120 minutes at 4C with [3H]nisoxetine (1 nM) ligand and protriptyline as control inhibitor. Test Sample Requirements: Minimum for 1) Screen: 60 ul of 10 mM stock -OR- 1 mg (pre-weighed) for 10 uM final testing. 2) Dose Response: 90 ul of 10 mM stock -OR- 1 mg (pre-weighed) for a top concentration at 10 uM.

SLC6A2 (gene 6530), sequence (P23975 whole entry, looked up): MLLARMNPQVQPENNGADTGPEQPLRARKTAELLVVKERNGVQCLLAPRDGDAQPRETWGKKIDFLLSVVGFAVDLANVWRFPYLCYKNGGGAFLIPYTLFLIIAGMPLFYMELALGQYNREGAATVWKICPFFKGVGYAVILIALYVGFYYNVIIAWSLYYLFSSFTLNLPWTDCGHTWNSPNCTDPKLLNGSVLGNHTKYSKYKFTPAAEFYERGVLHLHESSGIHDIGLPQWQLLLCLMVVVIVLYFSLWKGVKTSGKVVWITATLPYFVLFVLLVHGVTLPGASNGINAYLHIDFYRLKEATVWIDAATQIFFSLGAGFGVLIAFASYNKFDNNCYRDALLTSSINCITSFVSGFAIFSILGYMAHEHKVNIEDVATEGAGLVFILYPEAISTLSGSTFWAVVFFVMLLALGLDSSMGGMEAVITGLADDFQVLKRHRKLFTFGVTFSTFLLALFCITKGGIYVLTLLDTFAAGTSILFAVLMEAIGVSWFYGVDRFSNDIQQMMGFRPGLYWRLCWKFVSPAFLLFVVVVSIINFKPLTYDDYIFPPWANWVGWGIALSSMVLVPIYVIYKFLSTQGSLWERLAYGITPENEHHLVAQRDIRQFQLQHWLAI

SMILES | outcome | AC50
COc1cc(CCC(=O)CC(=O)CCc2ccc(O)c(OC)c2)ccc1O | inactive | 
O=C(/C=C/c1ccc(O)cc1)CC(=O)/C=C/c1ccc(O)cc1 |  | 2120 nM (active)
CCCCC[C@H](O)CC(=O)CCc1ccc(O)c(OC)c1 | inactive | 
COc1cc(/C=C/C(=O)CC(=O)/C=C/c2ccc(O)c(OC)c2)ccc1O |  | 2630 nM (active)
